Measured values: PubChem BioAssay AID2401 (Southern Research Specialized Biocontainment Screening …, 2010)
The whole screen tested about 2,200 compounds, of which about 530 (24%) were called active.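 The calls were made as follows: active = inhibition above a set limit at one or more concentrations of the dose series; inactive = inhibition under that limit at every dose.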 A selection follows. Results with a measured potency or affinity are listed apart.

Assay: nmpC-GFP reporter counter-screen in S. Typhimurium, dose response, counter-screen for PhoP regulon inhibitor project, Salmonella Typhimurium, GFP fluorescence (AID 2401);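 also: S. typhimurium with Mg-insensitive nmpC-GFP reporter grown at 10 µM Mg2+; drop in reporter fluorescence reflects general culture growth inhibition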
Details: 4 h; series mostly up to 150 µM; inhibition: at the top concentration

| SMILES | inhibition |
| --- | --- |
| Cc1ccccc1CS(=O)(=O)c1snnc1C | -13.8% (inactive) |
| CC(=O)Nc1ccc(NS(=O)(=O)c2ccc3c(c2)n(C)c(=O)n3C)cc1 | -23.9% (inactive) |
| CCOc1ccc(-c2nnc(SCc3nnc(-c4ccccc4)o3)n2-c2ccccc2F)cc1 | -8.6% (inactive) |
| COc1ccc(/C=C/C(=O)NCCc2nc3ccccc3[nH]2)cc1 | 26.3% (inactive) |
| CCOc1cc(/C=C2/NC(=O)N(CC(=O)Nc3cccc(C)c3)C2=O)ccc1OC | -25.9% (inactive) |
| O=C(c1cccnc1Nc1ccc2c(c1)CCC2)N1CCOCC1 | -20.1% (inactive) |
| Cc1cc(C)cc(NC(=O)CSc2nc3c(c(=O)[nH]2)CN(Cc2ccc(F)cc2)CC3)c1 | -6.71% (inactive) |
| O=C(c1cc2ncc(Br)cn2n1)N1CCOCC1 | -18.7% (inactive) |
| O=[N+]([O-])c1ccccc1CNc1ccc(F)c(Cl)c1 | -24% (inactive) |
| Nc1nnc(SCCOc2ccc(Br)cc2)s1 | -20% (inactive) |
| O=S(=O)(NCc1ccccc1)c1cccc(S(=O)(=O)N2CCOCC2)c1 | 11% (inactive) |
| COc1ccc(Cl)cc1Nc1nc(-c2sc(NC(=O)c3ccco3)nc2C)cs1 | 20.6% (inactive) |
| O=C(/C=C/c1ccccc1)N1CCN(c2c(Cl)cccc2[N+](=O)[O-])CC1 | -29.2% (inactive) |
| CCCCOC(=O)CCNc1n[nH]c(=O)[nH]c1=O | 3.71% (inactive) |
| CN1CCN(S(=O)(=O)c2ccc(N)cc2)CC1 | -16.2% (inactive) |
| O=C(NCc1ccccn1)Nc1cccc(Cl)c1 | -24.5% (inactive) |
| Cn1c(N)c(C(=O)COC(=O)C2CCCCC2)c(=O)n(C)c1=O | -15.7% (inactive) |
| CC(C)CNC(=O)c1ccc(COc2ccc(Cl)cc2Cl)o1 | -4.89% (inactive) |
| C#CCOc1ccc(Cl)cc1/C=N/O | 13.5% (inactive) |
| CCCCN(C(=O)NC(=O)Nc1nc2ccc(OC)cc2s1)S(C)(=O)=O | 14.3% (inactive) |
| Cc1ccc2nc(SCC(=O)c3c(C)[nH]c4ccccc34)[nH]c2c1 | 30.9% (inactive) |
| CN(CCO)Cc1csc2ccc(Br)cc12 | -7.08% (inactive) |
| CCNC(=O)NC1(C(=O)Nc2ccc3c(c2)OCCO3)CCCCC1 | -29.3% (inactive) |
| CC1=CC(C)(C)n2c(O)c(C3=NC(=S)NC3=O)c3cc(OC(=O)c4cccc5ccccc45)cc1c32 | -11.6% (inactive) |

| SMILES | inhibition |
| --- | --- |
| CCOC(=O)C1CCCN(S(=O)(=O)c2ccc(Br)c(OC)c2)C1 (stereo not drawn) | 0.83% (inactive) |
| O=C(CCc1ccccc1)Nc1nc2ccc(S(=O)(=O)N3CCOCC3)cc2s1 | 25.6% (inactive) |
| O=C(c1ccc2nc(N3CCOCC3)sc2c1)N1CCC(Cc2ccccc2)CC1 | -16.1% (inactive) |
| CN1CCN(S(=O)(=O)c2ccc(-c3ccccc3)cc2)CC1 | -28.3% (inactive) |
| CCC1C2CN(C(C)=O)CC=C2C(C#N)=C(N)C1(C#N)C#N (stereo not drawn) | 3.63% (inactive) |
| CN(C)CCNc1nc(-c2ccccc2)nnc1C(F)(F)F | -3.73% (inactive) |
| Cc1cc(NCCN2CCOCC2)n2ncc(-c3ccccc3)c2n1 | -15.6% (inactive) |
| Nc1c(-c2ccccc2Cl)cnn1-c1cccc([N+](=O)[O-])c1 | -8.16% (inactive) |
| N#Cc1ccc(C(c2nnnn2CCc2ccccc2)N2CCCCCC2)cc1 (stereo not drawn) | -1.07% (inactive) |
| NC(=O)c1ccccc1NC(=O)/C=C/C(=O)O | -8.68% (inactive) |
| O=C(Cc1cccs1)Nc1nc2c(s1)CCCC2 | -24.8% (inactive) |
| COc1ccc([N+](=O)[O-])cc1N(CC(O)Cn1nnc2ccccc21)S(=O)(=O)c1ccc(C)cc1 (stereo not drawn) | -42.2% (inactive) |
| Cc1cccc(NC(=O)c2ccc(Cn3cc(C(F)(F)F)ccc3=O)cc2)c1 | 7.69% (inactive) |
| O=C(O)/C=C/C(=O)Nc1cccc(C(F)(F)F)c1 | -19.4% (inactive) |
| NS(=O)(=O)c1ccc(Nc2nc(-c3ccc(O)cc3)cs2)cc1 | -18.4% (inactive) |
| COCc1cc(C)nc(N2CCc3ccccc32)c1C#N | -22.8% (inactive) |
| O=C(CSc1nnc(Cc2ccccc2)o1)NCCc1ccccc1 | -24.4% (inactive) |
| CCn1c(=N)n(CC(O)c2ccccc2)c2ccccc21 (stereo not drawn) | -16% (inactive) |
| Cc1ccccc1OCCCCCn1ccnc1 | -17% (inactive) |
| COc1ccc(C(=O)NCCC2=CCCCC2)cc1OC | 5.91% (inactive) |
| C1=C(CCNc2ncnc3c2[nH]c2ccccc23)CCCC1 | 26.4% (inactive) |
| Cc1nc2ccccc2c(=O)n1/N=C/c1ccc(N(C)C)cc1 | -15.2% (inactive) |
| COc1cccc(Nc2nc(-c3sc(NC(=O)c4ccco4)nc3C)cs2)c1 | 25.7% (inactive) |
| O=C(NCCNS(=O)(=O)c1cccc(C(F)(F)F)c1)c1cc(OCC(F)(F)F)ccc1OCC(F)(F)F | -2.55% (inactive) |

| SMILES | inhibition |
| --- | --- |
| CCOC(=O)C1CCCN(C(=O)Cc2ccc(Cl)cc2)C1 (stereo not drawn) | -20.2% (inactive) |
| NC(=NCc1ccc2c(c1)OCO2)NC(=O)c1ccccc1 | 36.3% (inactive) |
| COc1ccc(-c2nc3ncccc3n2O)cc1 | -18.4% (inactive) |
| O=C(CSc1nccc(=O)[nH]1)N1c2ccccc2CCc2ccccc21 | 1.74% (inactive) |
| O=C(CSC1CC(=O)N(CCc2ccccc2)C1=O)Nc1cccc(Cl)c1 (stereo not drawn) | 9.92% (inactive) |
| COc1ccc(NC2=NC3(CCCCC3)N=C(N)N2)cc1 | -8.53% (inactive) |
| CC(C)c1ccc(NC(=O)Nc2cc3sccc3n2C)cc1 | 22.1% (inactive) |
| CCOC(=O)C1CCCN(C(=O)c2sc3nc(C)nc(N4CCOCC4)c3c2C)C1 (stereo not drawn) | -24.6% (inactive) |
| CCn1c(Cc2ccccc2)nnc1SCC(=O)Nc1nc(C)c(C)s1 | -12.1% (inactive) |
| OC1(c2cccc(C(F)(F)F)c2)CCN(c2ncnc3c2[nH]c2ccccc23)CC1 | 15.2% (inactive) |
| Cc1ccc(Oc2nnc(-c3ccccc3)c3ccccc23)cc1 | 3.31% (inactive) |
| NC(=O)c1oc2ccccc2c1NC(=O)CN1CCCCC1 | -2.53% (inactive) |
| O=C(CN1CCCc2ccccc21)N/N=C/c1c(O)ccc2ccccc12 | 38.1% (inactive) |
| Nc1ccc(S(=O)(=O)Nc2ccc(Cl)nn2)cc1 | 15.9% (inactive) |
| O=C(Nc1cccc(-c2cn3cccnc3n2)c1)c1ccco1 | -21.2% (inactive) |
| CCOCCCNC(=S)Nc1cc(C)cc(C)c1 | -3.38% (inactive) |
| O=C(CCNS(=O)(=O)c1cccc2nsnc12)Nc1ccc2c(c1)OCCO2 | -13.2% (inactive) |
| O=c1[nH]c(CN2CCCCC2)nc2ccccc12 | -18.8% (inactive) |
| c1cncc(-c2nc(N3CCOCC3)c3ccccc3n2)c1 | -13.2% (inactive) |
| c1ccc(COc2cccc(CN3CCN(c4ccccn4)CC3)c2)cc1 | -21.9% (inactive) |
| Cc1cc(C(C)c2ccccc2)c(O)c(CN2CCOCC2)c1C (stereo not drawn) | 16.5% (inactive) |
| CC1(C)CC(=O)C(/C=N/c2ncccc2C(=O)O)=C(O)C1 | -7.77% (inactive) |
| CCOC(=O)c1ccc(NC(=O)Nc2cc(C)on2)cc1 | -22.6% (inactive) |
| COc1ccc(NC2=NC(=S)N(c3cccc(C)c3)C23CCCCC3)cc1 | -30.8% (inactive) |

| SMILES | inhibition |
| --- | --- |
| CN(C)c1ccc(Nc2nc(-c3cccnc3)cs2)cc1 | 31% (inactive) |
| CCC(CC)NC(=O)COC(=O)c1ccc(OCC(=O)Nc2ccccc2OC)c(OC)c1 | -12.6% (inactive) |
| O=C(O)C1CCCN1S(=O)(=O)c1ccc2[nH]c(=O)c(=O)[nH]c2c1 (stereo not drawn) | -21.6% (inactive) |
| N=c1n(CCO)c2ccccc2n1Cc1ccc(Cl)cc1 | 10.3% (inactive) |
| N=c1n(Cc2ccc(Cl)cc2)c2ccccc2n1CC(O)c1ccco1 (stereo not drawn) | 38.9% (inactive) |
| N#CCC1c2ccccc2CCN1C(=O)Nc1ccc(Cl)cc1 (stereo not drawn) | -25.1% (inactive) |
| N/C(=N\c1nc2ccccc2o1)NC(=O)c1ccccc1F | -4.05% (inactive) |
| Cn1c(-c2ccc(N)cc2)nc2ccccc21 | -13.6% (inactive) |
| CCCCCOc1ccc(NC(=O)C(=O)NCCC2=CCCCC2)cc1 | -29% (inactive) |
| CN1/C(=C/C2CC(=O)N(c3cccc4ccccc34)C2=O)C(C)(C)c2ccccc21 (stereo not drawn) | 37.3% (inactive) |
| CN1/C(=C\C=N\NC(=O)c2ccccc2Br)C(C)(C)c2ccccc21 | 9.45% (inactive) |
| C=CCNC(=O)c1ccc(N(C)S(=O)(=O)c2ccc(OC)cc2)cc1 | -4.35% (inactive) |
| CC(=O)Nc1nc(-c2ccc(Cl)cc2)nc(C)c1C(C)=O | -23.7% (inactive) |
| COC(=O)c1ccccc1NC(=O)NCc1ccc2c(c1)OCO2 | -23.4% (inactive) |
| c1ccc(-c2cnn3nnnc3n2)cc1 | 1.88% (inactive) |
| O=C(NCc1cccs1)Nc1cccs1 | -33.1% (inactive) |
| CSc1nnc2c3c4c(sc3nc(-n3nc(C)cc3C)n12)COC(C)(C)C4 | -11.8% (inactive) |
| CC(C)Cn1cnc2sc3c(c2c1=N)CCCC3 | -4.26% (inactive) |
| Cn1c(NCc2cc(Br)ccc2O)nc2ccccc21 | -21.2% (inactive) |
| COc1cc(/C=C2/SC(=S)N(CC(=O)Nc3cccnc3)C2=O)cc(OC)c1OC | -45.8% (inactive) |
| CC1Cc2ccccc2N1C(=O)COC(=O)c1ccc(S(=O)(=O)N(C)C)cc1 (stereo not drawn) | -26.3% (inactive) |
| O=C(NC1CCCCC1)C(c1ccncc1)N(CC1CCCO1)C(=O)C(F)(F)F (stereo not drawn) | 3.65% (inactive) |
| CCn1nnc(-c2ccccc2NC(=O)c2ccc(-n3cnnn3)cc2)n1 | -6.44% (inactive) |
| c1ccc(COc2ccccc2CNCc2cccnc2)cc1 | -26% (inactive) |

| SMILES | inhibition |
| --- | --- |
| CC(C)NCCCOc1ccc(Cl)cc1Br | 10.7% (inactive) |
| CCCCNCCCOc1cccc(Cl)c1Cl | 16.4% (inactive) |
| O=C(COc1ccc(Br)cc1Cl)NC(=O)NCc1ccccc1 | -5.96% (inactive) |
| Clc1cc(Br)ccc1OCCn1ccnc1 | 11.8% (inactive) |
| Clc1ccc(OCCCn2ccnc2)c(Br)c1 | 16.8% (inactive) |
| CCN(Cc1ccccc1)C(=O)CN1C(=S)NC(C)(C)CC1C (stereo not drawn) | -9.86% (inactive) |
| CCOC(=O)Nc1ccc(C)cc1C | -17.9% (inactive) |
| COC(=O)c1[nH]c2ccc(C)cc2c1NC(=O)Nc1ccc(OC)cc1 | -17.9% (inactive) |
| O=C(/C=C/c1cccs1)N1CCN(Cc2ccc3c(c2)OCO3)CC1 | -15.1% (inactive) |
| O=C(Nc1cccc2ccccc12)c1ccc(Cn2cc(Cl)cn2)cc1 | 0.25% (inactive) |
| NC(=O)c1cnn(Cc2ccc(Cl)cc2)c1N | -17.2% (inactive) |
| CN(C)c1ccnc(Oc2ccc(F)cc2)c1C#N | -16.6% (inactive) |
| COc1ccc(CN=C2Nc3ccccc3CS2)cc1 | -0.21% (inactive) |
| CCCCn1c(/N=C/c2c[nH]c3ccccc23)nc2ccccc21 | 19.1% (inactive) |
| Fc1ccc(-c2n[nH]c(=S)n2/N=C/c2c[nH]c3ccccc23)cc1 | 12.6% (inactive) |
| Cc1cc(=O)[nH]c(N/N=C/c2c[nH]c3ccccc23)n1 | -27.2% (inactive) |
| O=C(N/N=C/c1cn(-c2ccccc2)nc1-c1ccc(F)cc1)c1ccc2c(c1)OCO2 | 24.5% (inactive) |
| Cc1c(NS(=O)(=O)c2ccccc2)c(=O)n(-c2ccccc2)n1C | -18.6% (inactive) |
| Cc1ccc2nc(SCC(=O)NCc3ccco3)[nH]c2c1 | 0.53% (inactive) |
| Cc1cccc(Nc2nnc(SCC(=O)NC3CCCc4ccccc43)s2)c1 (stereo not drawn) | -3.06% (inactive) |
| Nc1cc(Br)c(N)c(Br)c1 | -3.53% (inactive) |
| CC(=O)Nc1c(O)nc(SCC(=O)N2CCN(c3ccc(F)cc3)CC2)[nH]c1=O | -33.4% (inactive) |
